Results from PubChem BioAssay AID605 (National Center for Advancing Translational Sciences (NCATS), 2007).
The whole screen tested about 71,000 compounds, of which about 35 (0.05%) were called active. Calls come from the whole dose curve; as a rule, active = well fitted curve in the direction sought with a large enough effect; inconclusive = small, poorly fitted or top-dose-only effect, or effect the other way; inactive = flat fitted curve, though single readings scatter. The list is a sample of the results.

target: tRNA threonylcarbamoyladenosine biosynthesis protein TsaE (Escherichia coli (strain K12)) (UniProt P0AF67); assay: qHTS Assay for Inhibitors of YjeE; settings: purified YjeE enzyme, qHTS inhibition assay
Procedure: NIH Molecular Libraries Screening Centers Network [MLSCN]
NIH Chemical Genomics Center [NCGC]
Assay Provider: Eric Brown, McMaster University
YjeE is an essential E.coli protein of unknown function that binds adenosine diphosphate (ADP). A complex of YjeE and BODIPY Texas Red-labeled ADP probe (Invitrogen, catalog number A22359) is incubated with library members. Inhibitors of YjeE-ADP binding are detected by a decrease in the fluorescence polarization (FP) of the fluorophore. Purified YjeE was supplied by Chand Mangat and Eric Brown, McMaster University.
NCGC Assay Protocol Summary:
2 uM probe/10 uM YjeE in columns 1, 2, 5-48. Titration of ADP control (from 40 mM, then 1:2) pin-transferred to top half of column 2. Column 1 and bottom half of column 2 are neutral.
Two and a half uL of reagents were dispensed to 1536-well Greiner black plates. Compounds and controls (20 nL) were transferred via Kalypsys PinTool. The plates were incubated for 15 min at room temperature, and then read on ViewLux (Perkin-Elmer) High-throughput CCD imager using BODIPY polarization filter set and 30 seconds exposure time. During dispense, reagent bottle was kept submerged into 4 deg C water bath and all liquid lines were covered with aluminum foil to minimize probe and protein degradation.
Keywords: NIH Roadmap, MLSCN, MLI, MLSMR, qHTS, NCGC, YjeE

outcome, inactive:
CCc1ccc(Nc2ncc3c(n2)CC(c2ccco2)CC3=O)cc1 (stereo not given)
COc1ccc(CN(C(=O)c2cccs2)c2nccs2)cc1OC
Cc1ccc(C(=O)CS(C)(=O)=O)cc1
CC(C)C(=O)N1CCN(CCN=CC2=C(O)CC(c3ccco3)CC2=O)CC1 (stereo not given)
COc1cccc(N2CCN(C(=O)C3CCCN(S(=O)(=O)c4cnc[nH]4)C3)CC2)c1 (stereo not given)
O=C(Nc1c(C(=O)N2CCCCC2)cnn1-c1ccccc1)c1ccco1
COc1ncc2nc(-c3ccc(Cl)cc3)c(=O)n(-c3ccccc3)c2n1
COc1cc2[nH]c(=S)n(Cc3ccc(C)o3)c(=O)c2cc1OC
CCC(C)(C)N=C(NC#N)Nc1cccnc1
C[C@@H](Nc1nc(-c2ccccc2)nc2c1oc1ccccc12)C(=O)O
Cc1ccc(N(CC(O)CN2CCCC2)S(=O)(=O)c2ccccc2)cc1 (stereo not given)
COc1ccc(N2C(=O)CC(N3CCC(C(N)=O)CC3)C2=O)cc1 (stereo not given)
CCCCCCn1c(CN2CCCC(C)C2)nc2c1c(=O)n(C)c(=O)n2C (stereo not given)
O=NO
Cc1ccc(S(=O)(=O)NC(=O)NN2C[C@H]3CCC[C@@H]3C2)cc1
CCCn1c(=O)c(-c2ccccc2)c(O)c2ccccc21
CC(C)CC1(C(=O)NCc2ccccn2)C=CCN1C(=O)c1ccccc1 (stereo not given)
COCCOC(=O)C1=C(C)Nc2nc(C)nn2C1c1ccccc1 (stereo not given)
CCCC(=O)Nc1nnc(CC(=O)OCC)s1
O=C(O)[C@@H](S)[C@H](S)C(=O)O
